# PubChem BioAssay AID803 (The Scripps Research Institute Molecular Screening Center, 2007)
# Screen size: about 140,000 compounds; about 680 (0.49%) were called active. Rule as the data show it: active = activation above about 5% (passing the limit was not always enough); inactive = the rest. Only a selection was taken, and actives are over-represented in it overall.
# Target: Galanin receptor type 2 (Homo sapiens) (UniProt O43603)
# Assay: GALR2 receptor agonists, primary screen, cell-based (AID 803);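 also: 0% = vehicle buffer wells and 100% = reference agonist at full effect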
# Conditions: GALR2-expressing cells, agonist activation read-out; at 5.6 µM; hits give high values
# Sequence of Galanin receptor type 2 (Homo sapiens) (O43603 whole entry, looked up): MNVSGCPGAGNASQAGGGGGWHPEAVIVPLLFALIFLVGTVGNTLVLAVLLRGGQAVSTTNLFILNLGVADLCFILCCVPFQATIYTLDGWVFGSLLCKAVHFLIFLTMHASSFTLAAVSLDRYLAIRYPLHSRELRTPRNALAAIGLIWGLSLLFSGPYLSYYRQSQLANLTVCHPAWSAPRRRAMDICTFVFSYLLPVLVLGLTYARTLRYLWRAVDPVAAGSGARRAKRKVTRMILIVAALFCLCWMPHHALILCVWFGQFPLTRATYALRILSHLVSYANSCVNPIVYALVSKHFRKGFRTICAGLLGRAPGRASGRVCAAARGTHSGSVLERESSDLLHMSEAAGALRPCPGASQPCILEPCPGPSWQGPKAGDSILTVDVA
row,SMILES,activation
1,CCc1ccc(Oc2coc3cc(OC(=O)c4cc5ccccc5oc4=O)ccc3c2=O)cc1,0.76% (inactive)
2,Cc1cccn2c(=O)c3cc(C#N)c(=NC(=O)c4cccnc4)n(CC4CCCO4)c3nc12 (centres undefined),7.52% (active)
3,O=C(CSc1ncnc2scc(-c3ccccc3)c12)NCc1ccc2c(c1)OCO2,-1.28% (inactive)
4,CC(=O)N(Cc1cccs1)C1CCOC(C)(C)C1 (centres undefined),36.2% (active)
5,CCOc1ccc(C(O)Cn2c(=N)n(CCN3CCCCC3)c3ccccc32)cc1 (centres undefined),25.8% (active)
6,C=CCn1c(CCNC(=O)c2cccs2)n[nH]c1=S,-1.14% (inactive)
7,Cc1[nH]c2ccccc2c1/C=N\NC(=O)Cn1nnc(-c2ccccc2)n1,5.32% (active)
8,Cc1cccc2cc(CN(Cc3ccc4c(c3)OCO4)Cc3nnnn3C3CCCC3)c(=O)[nH]c12,5.7% (active)
9,CCCNC(=O)c1c(N)n(-c2ccc(S(N)(=O)=O)cc2)c2nc3ccccc3nc12,35.1% (active)
10,O=c1oc2cc(O)ccc2cc1-c1ccc(F)cc1,14.9% (active)
11,CCC1C(=O)c2ccccc2N(C)C1=O (centres undefined),-2.42% (inactive)
12,COc1ccc(OCc2cn3c(C)cc(C)nc3n2)cc1,-0.2% (inactive)
13,N#Cc1ccccc1NC(=O)c1cccc(COc2ccc(Cl)cc2Cl)c1,-1.81% (inactive)
14,COc1cc(NC(=S)NCCSc2ccc(C)cc2)cc(OC)c1,-1.5% (inactive)
15,CN(c1ccccc1)c1nc(N)c([N+](=O)[O-])c(NCc2ccco2)n1,1.08% (inactive)
16,CCc1cc(C(=O)OC)c(NC(=O)CC2Sc3ccc(C(F)(F)F)cc3NC2=O)s1 (centres undefined),1.46% (inactive)
17,Cc1cc(F)ccc1S(=O)(=O)N1CCCOC1CNC(=O)C(=O)NCCC1=CCCCC1 (centres undefined),-0.65% (inactive)
18,C=CCOc1nc2c(c(=O)n(C)c(=O)n2C)n1Cc1ccc(Cl)cc1Cl,1.61% (inactive)
19,CCOc1ccc(Br)cc1S(=O)(=O)Nc1ccc(C(=O)OC(C)C(=O)N(C)c2ccccc2)cc1 (centres undefined),-0.52% (inactive)
20,O=C1N/C(=C/c2cccn2-c2ccccc2)C(=O)N1c1cccc(Cl)c1,6.96% (active)
21,CNC(=S)N/N=C/c1ccc(OCc2ccccc2)c(Br)c1,7.44% (active)
22,O=C(O)c1cccc(N2C(=O)Nc3ccccc3N2O)c1,-0.65% (inactive)
23,Cc1ccc(C)c(N2CCN(S(=O)(=O)c3ccc4c(c3)oc(=O)n4C)CC2)c1,-1.17% (inactive)
24,CCc1nnc(NS(=O)(=O)c2ccc(N=Cc3c(C)[nH]n(-c4ccc(C)cc4)c3=O)cc2)s1,-3.95% (inactive)

row,SMILES,activation
1,CCOc1ccccc1NC(=O)c1cccnc1,0.49% (inactive)
2,Cc1nc2nc(SCC(=O)NCc3ccco3)nn2c(C)c1Cc1ccccc1,0.05% (inactive)
3,Nc1nc(SCC(=O)NNc2c(Cl)cc(Cl)cc2Cl)n[nH]1,-0.67% (inactive)
4,CCOc1ccccc1NC(=O)CCc1ccc(C)o1,-0.84% (inactive)
5,Cc1cc[n+](-c2[nH]c(=O)sc2/C=N/NC(=O)c2ccccc2[O-])cc1C,1.06% (inactive)
6,COc1ccc(Cl)cc1C(=O)NCc1cn(C)nc1C,-0.07% (inactive)
7,O=C(CCc1ccc(S(=O)(=O)N2CCOCC2)cc1)NN=C1CCCCCCC1,-0.53% (inactive)
8,Fc1ccc(N2N=C(c3cccs3)CC2c2ccco2)c(F)c1 (centres undefined),10.4% (inactive)
9,CC1Cc2ccccc2N1C(=O)CSc1nnc(-c2ccc(S(=O)(=O)N3CCCC3)cc2)n1C (centres undefined),-1.17% (inactive)
10,CCCCOc1ccc(C(=O)NCC(=O)OCC(=O)N2CCN(S(=O)(=O)c3ccc(C)cc3C)CC2)cc1,7.56% (active)
11,C=CCn1c(Oc2ccc(C(=O)OC)cc2)nc2c1c(=O)n(C)c(=O)n2C,16.4% (active)
12,CCCc1cc(=O)[nH]c(SCC(=O)N2CCN(S(=O)(=O)c3ccc(C)cc3C)CC2)n1,2.71% (inactive)
13,C=CCn1c(N)c(C(=O)OCC(C)C)c2nc3ccccc3nc21,-3.82% (inactive)
14,CCOc1ccc(Br)cc1CSC(=N)N,-1.41% (inactive)
15,COc1cccc(/C=N/NC(=O)CNC(=O)c2ccc(S(=O)(=O)N3CCOCC3)cc2)c1OC,-1.42% (inactive)
16,OC(COCc1ccco1)CN1CCN(c2ccccc2)CC1 (centres undefined),-1.72% (inactive)
17,CCOc1ccc2nc(SC(CC)C(=O)Nc3cc(C)on3)sc2c1 (centres undefined),-1.01% (inactive)
18,O=C(Nc1cccc2ncccc12)c1ccc(-c2ccc(Cl)cc2Cl)o1,-3.29% (inactive)
19,CCNS(=O)(=O)c1ccc(NC(=O)c2cncc(Br)c2)cc1,-1.39% (inactive)
20,N#Cc1c(N)n(CCOC(=O)c2ccc(Cl)cc2)c2nc3ccccc3nc12,7.76% (active)
21,C=C(C)c1cccc(C(C)(C)NC(=O)NC2CCCC2)c1,-1.16% (inactive)
22,CN1OC(COC(=O)c2ccc(Cl)cc2)CC1c1ccccc1 (centres undefined),-1.93% (inactive)
23,Cc1ccc2sc(NNC(=O)c3ccc4c(c3)OCCO4)nc2c1C,-2.21% (inactive)
24,COc1ccc(/C(N)=N/OC(=O)CCCc2ccccc2)cc1,-0.21% (inactive)

row,SMILES,activation
1,CC(=O)c1ccc(NC(=O)Nc2ccc([N+](=O)[O-])cc2C)cc1,-1.71% (inactive)
2,Cc1cnc(NC(=O)CSc2nnc(-c3ccc(Cl)cc3Cl)n2N)s1,-1.9% (inactive)
3,CCCCOc1ccc(C(=O)NCc2ccco2)cc1,-1.35% (inactive)
4,c1ccc2c(c1)CSc1sccc1C2=C1CCNCC1,-2.25% (inactive)
5,Cc1noc(/C=C/c2ccco2)c1S(=O)(=O)N1CCC(C(=O)Nc2ccc(Cl)cn2)CC1,-1.28% (inactive)
6,CCC(C)NC(=O)c1c(N)n(/N=C/c2cccs2)c2nc3ccccc3nc12 (centres undefined),-0.44% (inactive)
7,Cc1ccc(C(=O)NC(=S)NCCN2CCOCC2)cc1,-1.71% (inactive)
8,CC(C)(C)c1ccc(C(=O)CSc2ncn[nH]2)cc1,-1.49% (inactive)
9,COc1ccc(C2=NN(C(=O)c3cccnc3)C(c3ccccc3)C2)cc1 (centres undefined),-0.17% (inactive)
10,COc1ccc(Nc2cc(C)nc(-n3nc(C)cc3C)n2)cc1,0.3% (inactive)
11,CCN(c1ccccc1)S(=O)(=O)c1ccc(C(=O)Nc2nccs2)cc1,-3.23% (inactive)
12,N=C(N)SCc1cccc2ccccc12,-1.3% (inactive)
13,CC(C)C(=O)Nc1cccc(NC(=O)c2ccc([N+](=O)[O-])cc2Cl)c1,7.57% (active)
14,CCOC(=O)Cc1csc(NC(=O)C(C)(C)C)n1,6.79% (active)
15,CCc1ccc(-c2cc(C(=O)NN3CCN(C)CC3)c3ccccc3n2)cc1,0.42% (inactive)
16,CC(Sc1cccc[n+]1[O-])C(=O)Nc1cccc(S(=O)(=O)N2CCOCC2)c1 (centres undefined),-0.5% (inactive)
17,N#Cc1c(NC(=O)c2ccc(N3CCOCC3)c([N+](=O)[O-])c2)sc2c1CCCC2,-1.06% (inactive)
18,Cc1cc(O)ccc1NC1=CC(=O)CC(C)(C)C1,-0.24% (inactive)
19,CC(C)(C)OC(=O)c1c(N)n(CCCN2CCCC2=O)c2nc3ccccc3nc12,3.75% (inactive)
20,O=C(O)c1ccc(NC(=O)c2cccs2)cc1,-3% (inactive)
21,COc1cc(NS(=O)(=O)c2ccc(N=Cc3c(C)[nH]n(-c4ccccc4)c3=O)cc2)nc(OC)n1,-4.11% (inactive)
22,Cn1c(=O)c2c(nc(N3CCCCCC3)n2CC(=O)c2ccc(Br)cc2)n(C)c1=O,-0.03% (inactive)
23,COC(=O)c1ccc(NC(=O)Nc2ccc(C)cc2)cc1,-1.78% (inactive)
24,CCCCn1c(O)c(N=NC(=O)Cn2c(C(F)(F)F)nc3ccccc32)c2ccccc21,-0.64% (inactive)

row,SMILES,activation
1,NNC(=O)c1ccc(Cl)cc1Cl,0.25% (inactive)
2,COc1ccc(C2CC(c3ccccc3)=NN2C(=O)CSc2nccc(=O)[nH]2)cc1 (centres undefined),0.01% (inactive)
3,O=C(CN1C2=NCCN2c2ccccc21)c1cccs1,0.13% (inactive)
4,NCCCC[C@@H]1NC(=O)[C@H](CCC(=O)O)NC(=O)c2cc([N+](=O)[O-])cc(I)c2NCC[C@@H](C(N)=O)NC1=O,-0.98% (inactive)
5,CC(=O)c1sc(N/N=C\c2ccc(C)cc2)nc1C,2.02% (inactive)
6,COc1cc(SC#N)ccc1N=Cc1c(C)[nH]n(-c2ccc(C)cc2)c1=O,17.6% (active)
7,CSc1ccc(/C=C/C(=O)NC23CC4CC(CC(C4)C2)C3)cc1,-1.84% (inactive)
8,CCOC(=O)c1c(C)c(C(=O)NCCc2ccc(S(N)(=O)=O)cc2)c(C)n1CC,-2.14% (inactive)
9,O=C(Cc1cccs1)Nc1nnc(SCc2ccc(F)cc2)s1,1.11% (inactive)
10,CCN(CC)c1ccc(S(=O)(=O)N2CCOCC2)cc1NC(=O)CSc1cccc[n+]1[O-],-0.35% (inactive)
11,O=c1cc(CO)oc(C(Nc2cccc([N+](=O)[O-])c2)c2ccccn2)c1O (centres undefined),0.7% (inactive)
12,COc1cccc(C(=O)c2cc3ccc(O)cc3oc2=O)c1,2.29% (inactive)
13,CSc1nc(C)cc(SC(C(C)=O)C(=O)Nc2ccccc2)n1 (centres undefined),-0.36% (inactive)
14,COCC(=O)N=Nc1c(O)[nH]c2ccccc12,-0.5% (inactive)
15,CCOC(=O)Cc1csc(NC(=O)Nc2ccccc2)n1,-2.31% (inactive)
16,CCc1ccc(-c2nn(-c3ccccc3)cc2CSC(=N)N)cc1,5.34% (active)
17,CNC(=S)N/N=C/c1cn(Cc2ccc(C)cc2)c2ccccc12,-1.46% (inactive)
18,CCOc1ccccc1C1C(C(=O)OC)=CN(C)C=C1C(=O)OC,10.7% (active)
19,CC(=O)NC(Cc1ccccc1)C(=O)NC1CCN(c2ncccc2[N+](=O)[O-])CC1 (centres undefined),-0.16% (inactive)
20,CCCCCOc1ccc(CSC2=NCCN2)cc1[N+](=O)[O-],0.31% (inactive)
21,COCCN(CCOC)S(=O)(=O)c1ccc(C(=O)Nc2nc3c(s2)CCc2ccccc2-3)cc1,12.8% (active)
22,CCN(/N=C/c1ccc(N(C)C)cc1)c1nc2ccccc2[nH]1,-1.85% (inactive)
